Sampled rows, rich in hits. Any-hit rate of the full collection: about 4.4%.
D1 agonist – Allosteric Agonists of the Human D1 Dopamine Receptor: qHTS. D(1A) dopamine receptor (Homo sapiens), P21728. HEK293 T-REx D1 cells, calcium flux, agonist mode. activation, % at 2 µM. 360,000 compounds, 1% hits. AID 504660, 2011; also: 0% is about no effect
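Agonism was scored from calcium flux recorded over 180 s (1 read/s) after pintool compound addition, following a 10-cycle baseline. Cells were inducible force-coupled HEK293 TREx D1, plated overnight at 30 C and loaded with no-wash calcium dye.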
D1 potentiator – Potentiators of Human D1 Dopamine Receptor: qHTS | D(1A) dopamine receptor (Homo sapiens), P21728 | HEK293 TREx D1 cells, calcium flux, dopamine EC20 potentiation | 360,000 compounds, 0.036% hits | potentiation, % at 10 µM; in the data active = potentiation above about 30%; also: 0% is about no effect
TRHR PAM – qHTS for Small Molecule Agonists and Allosteric Enhancers of Human TRH Receptor: Primary Screen for Enhancers; enhancement, % at 2 µM; TRHR cells, fluo-8 calcium fluorescence, EC20 TRH enhancement; 360,000 compounds, 0.66% hits; in the data active = enhancement above about 30%; also: 0% is about no effect
Target sequence (P34981 whole entry, looked up): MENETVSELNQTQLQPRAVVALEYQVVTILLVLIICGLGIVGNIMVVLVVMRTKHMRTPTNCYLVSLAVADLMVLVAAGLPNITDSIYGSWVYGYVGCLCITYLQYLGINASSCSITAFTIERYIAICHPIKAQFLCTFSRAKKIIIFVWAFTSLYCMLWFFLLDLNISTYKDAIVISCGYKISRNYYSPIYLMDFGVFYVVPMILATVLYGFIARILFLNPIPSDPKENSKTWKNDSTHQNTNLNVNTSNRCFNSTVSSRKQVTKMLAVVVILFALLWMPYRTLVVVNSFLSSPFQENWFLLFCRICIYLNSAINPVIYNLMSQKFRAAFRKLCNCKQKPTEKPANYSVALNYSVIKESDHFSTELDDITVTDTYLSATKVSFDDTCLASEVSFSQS
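Enhancer read-out: after compound pinning and an initial kinetic agonist-mode read, an EC20 of TRH (10 nM final) was injected and fluo-8 calcium signal (Ex 480/Em 530) followed at 1 s/cycle for 100 cycles in TRHR-expressing cells.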
TRHR ag – qHTS for Small Molecule Agonists and Allosteric Enhancers of Human TRH Receptor: Primary Screen for Agonists. activation, % at 2 µM. AID 493084, 2011. TRHR cells, calcium flux fluo-8, FDSS agonist mode. 360,000 compounds, 0.18% hits; also: 0% is about no effect
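Fluo-8-loaded TRHR cells; 10 s baseline, compound added, kinetic Ca2+ fluorescence read 1/s, agonist mode.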
USP1 inh – Inhibitors of USP1/UAF1: Primary Screen; AID 743255, 2014; recombinant USP1/UAF1, Ub-Rhodamine cleavage fluorescence; 390,000 compounds, 0.23% hits; Ubiquitin carboxyl-terminal hydrolase 1 (Homo sapiens), O94782; Potency, µM (titrated, usually from 57.1 µM), for inactives: at the highest dose activity change, negative = inhibition, usual class: inhibitors; active = well fitted inhibition curve with a large enough effect; inconclusive = small, poorly fitted or top-dose-only effect; inactive = no such curve, though single readings can be large or run the other way; also: potency is read from the fitted curve at half-maximal effect; % is scaled to controls: 0 for no effect and ±100 for the full control effect; nearly all actives have a fitted effect of over 60% in size
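Step one: compound is pinned into 1nM USP1/UAF1 in HEPES pH 7.8 buffer with TCEP. Step two: 15 min room-temperature incubation. Step three: Ub-Rho (150nM final) starts cleavage, tracked by fluorescence over six one-minute reads.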
D1 antag – Antagonist of Human D 1 Dopamine Receptor: qHTS; D(1A) dopamine receptor (Homo sapiens), P21728; HEK293 TREx D1 cells, calcium flux, dopamine EC80; active compounds read low; activity change, negative = inhibition, % at 10 µM; 360,000 compounds, 3.2% hits; in the data active = activity change below about -30%; also: % is scaled to controls: 0 for no effect and ±100 for the full control effect
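Allosteric or orthosteric antagonism assessed as attenuation of the calcium response to EC80 dopamine, added 180 s after compound, in induced HEK293 Trex D1 cells loaded with no-wash calcium dye.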
* marks the source's active call; other numbers are inactive results; ? = inconclusive; nt = no result given; ! = not active in a repeat; [ ] = remark or other dose. Rule as the data show it, unless noted: active = activation above about 30%; inactive = the rest.

SMILES	D1 agonist	D1 potentiator	TRHR PAM	TRHR ag	USP1 inh	D1 antag
COc1cc(OC)c(CN2CCC(Cc3ccccc3)CC2)cc1Br	8.5	-8.7	3.4	1.6	-18.9%	-42.8*
CC1=C(C(=O)N2CCN(c3ccc(Cl)cc3)CC2)C2(CCC(C)CC2)OC1=O (configuration not stated)	2.1	6.0	50.5*	-0.5	-24.9%	6.2
O=C(Nc1ccc2ncccc2c1)c1cccc(Br)c1	-2.4	3.6	1.4	-0.2	-11.0%	5.9
Cc1ccc2c(c1)C(Cc1ccccc1F)C(=O)N2 (configuration not stated)	2.2	-2.2	4.1	-2.3	-9.7%	-46.3*
Cc1cc(C(=O)NC2CCCc3c2cnn3-c2cccc(C)c2C)no1 (configuration not stated)	5.1	-6.1	-4.4	-0.4	-10.5%	-37.8*
Cc1ccc(-c2onc(C)c2C)cc1S(=O)(=O)N1CCCCC1	2.9	-1.6	1.2	-0.1	-5.9%	17.7
CCCNC(=O)c1ccccc1NC(=O)c1ccccc1SC	0.4	-11.4	-10.1	0.2	-11.1%	9.5
COc1ccc(C(=S)N2CCN(c3cccc(Cl)c3)CC2)cc1	2.1	-1.9	1.2	0.1	0.9%	-33.4*!
CCOc1ccc(CCNC(=O)c2sc3nc4n(c(=O)c3c2C)CCCC4)cc1	1.1	-3.1	3.9	0.3	-14.8%	-8.4
NC(=O)[C@@H]1CC2(CC(c3cccc(NC(=O)COc4ccc(Cl)cc4)c3)=NO2)CN1C(=O)COc1ccc(Cl)cc1 (some centres not stated)	1.4	-1.2	-4.1	0.9	-16.6%	24.3
CCN(CC)C(=O)Cn1c(=O)cc(C)c2c(C)nn(-c3cccc(Cl)c3C)c21	0.5	9.6	9.6	0.5	?	-12.0
O=C(O)CC1Cc2ccccc2C1C(=O)O (configuration not stated)	nt	nt	nt	nt	-10.8%	nt
CCc1ccc(C(=O)CSc2nc3ccccc3c(=O)[nH]2)cc1	0.9	-3.6	-4.2	-1.0	-19.1%	3.8
COCCCn1c(SCc2ccccc2F)nc2c(sc3ccccc32)c1=O	3.4	-0.9	-2.6	0.4	-22.0%	-8.6
Cc1cccc(NC(=O)NCc2cccnc2)c1C	1.9	-3.8	-5.8	0.2	-2.6%	-33.6*
COc1cn(-c2ccccc2)nc1C(=O)Nc1ccc(C)cc1	33.9*	-2.2	-5.3	-0.7	3.1%	-0.8
CC(=O)Nc1cccc(C(=O)NCc2ccc3c(c2)CCN3C(C)=O)c1	1.5	0.0	-1.2	0.7	-13.6%	-6.9
O=C(COc1cc(Cl)c(Cl)cc1Cl)Nc1cccc(O)c1	2.8	1.4	-4.9	-0.5	-11.0%	-22.3
CCc1ccc(NC(=O)CC2C(=O)N(c3cccc(C)c3)C(=O)N2Cc2ccco2)cc1 (configuration not stated)	2.9	-4.0	-3.8	0.6	-12.6%	-7.4
COC(=O)CCCC(=O)Nc1ccc(Br)cc1	2.9	4.8	1.6	-0.1	-3.7%	-1.0
O=S(=O)(c1cccc(Cl)c1)n1c(/C=C/c2ccccc2Cl)nc2ccccc21	-2.1	-3.0	1.7	-1.4	?	-33.2*
CCN(CC)c1ccc(/C=C/C(=O)c2cccnc2)cc1	4.2	-2.1	-1.3	0.8	-2.9%	-15.6
CCN(CC)C(=O)COc1ccc(/C(C)=N/NC(=O)c2ccccc2Br)cc1	1.7	-1.6	4.0	0.8	-8.8%	-6.4
O=C(COc1ccc2ccccc2c1)Nc1ccc(Cc2ccncc2)cc1	27.1	-7.5	-6.5	3.8	?	-34.2*
Cc1ccc(-n2c(C)cc(/C=N/Nc3ccc([N+](=O)[O-])cn3)c2C)cc1	6.1	-11.0	-4.5	1.7	-18.3%	-45.9*
SMILES	D1 agonist	D1 potentiator	TRHR PAM	TRHR ag	USP1 inh	D1 antag
COc1cccc(NC(=O)CCN2CCN(c3ccccc3F)CC2)c1	1.7	9.6	-1.4	-0.9	-19.8%	-2.5
N#Cc1ccc(-c2csc(NC(=O)/C=C/c3cccs3)n2)cc1	1.5	-4.8	-3.7	0.1	-3.6%	-44.3*
Cc1ccc(Cl)cc1N1CCN(CCCNC(=O)Cn2ncc3c([nH]c4ccccc43)c2=O)CC1	0.5	-1.6	54.2*	0.1	-15.7%[11.4 µM]	-12.8
COc1ccc(Nc2cc(C(=O)NCCCN(C)Cc3ccccc3)c3ccccc3n2)cc1OC	5.9	-2.3	-6.1	1.1	11.3%	-27.2
Cc1cc(NC(=O)c2ccco2)cc(-c2nc3cc(Cl)ccc3o2)c1O	0.3	-2.1	-5.1	2.1	-21.1%	-9.9
COCCN1CCn2c(nc3cc(NC(=O)c4ccc(OC)cc4)ccc32)C1	0.3	-1.4	-2.3	0.2	-19.6%	-51.6*
CCN(CC)CCCNC(=O)c1oc2c(c1C)-c1nn(Cc3ccc(Cl)cc3)cc1CC2	17.4	-2.4	-0.3	0.8	-9.7%	-2.5
COc1ccc(NC(=O)COc2ccccc2)cc1NC(=O)c1ccco1	1.0	-5.5	14.2	-0.4	-15.4%	-36.7*
CO/N=C/C=C1/N(C)c2ccccc2C1(C)C	-2.6	3.5	-1.8	-1.6	-8.9%	-6.7
O=C(NCC(c1cccs1)S(=O)(=O)c1cccs1)c1cccc(F)c1 (configuration not stated)	3.7	-4.9	5.1	-0.3	-14.4%	-5.0
O=C(NCCS(=O)(=O)NCc1ccccc1)c1ccccc1	1.7	-1.4	-2.1	-0.7	-5.7%	10.8
Cc1ccc(Nc2nc(CSc3nnnn3-c3ccccc3)cs2)cc1	1.3	-2.6	-1.9	0.2	-22.8%	4.5
CCN1C/C(=C/c2ccc(N3CCOCC3)cc2)C(=O)/C(=C/c2ccc(N3CCOCC3)cc2)C1	88.4*	-6.5	4.0	28.2	?	4.8
COc1cccc(-c2ccc(NC(=O)C3CCCN(CCCn4nc(C)cc4C)C3)cc2)c1 (configuration not stated)	41.5*	-6.7	-3.1	0.1	-18.8%	-20.9
COc1ccc(NC(=O)CSc2nc3sc(C)cc3c(=O)n2C)cc1	4.6	-3.6	1.6	0.4	-22.6%	-33.8*
CCCCN(C(=O)c1oc2ccc(OCC)cc2c1C)c1c(N)n(CC(C)C)c(=O)[nH]c1=O	0.5	-16.1	-7.9	0.2	-19.6%	-31.6*
N#Cc1c(F)cccc1N1CCN(Cc2ccc3c(c2)OCO3)CC1	8.4	nt	-6.8	0.5	-9.5%	-37.1*
